Measurements published in PubChem BioAssay (NCATS).
Records with an inconclusive call do not appear. Calls of active or inactive are those of the source. Unless noted, calls follow the shape of the dose curve; as a rule, active = well fitted curve in the direction sought with a large enough effect; inconclusive = small, poorly fitted or top-dose-only effect, or another doubt; inactive = no such curve, though single readings can be large; an effect the other way counts as inactive or inconclusive.

How the values were obtained:
[1] = NS1 protein of Zika virus - qHTS assay to identify small molecule inhibitors in human HEK 293 cells (AID 1347053);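 also: plate controls were infected untreated cells for no effect and uninfected cells for full effect; nearly all actives have a fitted effect of over 55% in size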
How it was run: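 Compound-treated (1 h pre-infection) HEK 293 cells infected with ZIKV MR766, MOI = 0.5; after 24 h at 37 C, NS1 read by TR-FRET; data normalized to uninfected and infected controls.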

[2] = target: T1, Tyrosine-protein phosphatase non-receptor type substrate 1 (Homo sapiens) + Leukocyte surface antigen CD47 (Homo sapiens) (UniProt P78324+Q08722); assay: CD47-SIRPalpha protein protein interaction - LANCE assay qHTS validation (AID 1347057; active = well fitted curve in the direction sought with a large enough effect in the signal ratio, with a control signal flat, not every such curve was filed as active; the % refers to the signal ratio; also: 0% is about no effect)
How it was run: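 Inhibition of soluble CD47/SIRPalpha ectodomain association by titrated compounds, measured as 665/615 nm time-resolved FRET ratio after sequential 30 min room-temperature incubations.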

[3] = target: T1, Tyrosine-protein phosphatase non-receptor type substrate 1 (Homo sapiens) + Leukocyte surface antigen CD47 (Homo sapiens); assay: CD47-SIRPalpha protein protein interaction - HTRF assay qHTS validation (AID 1347058; active = well fitted curve in the direction sought with a large enough effect in the signal ratio, not every such curve was filed as active; the % refers to the signal ratio; also: 0% is about no effect)
How it was run: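 Soluble extracellular domains (6His-CD47, Avi-tag-biotinylated SIRPalpha) in PBS pH 7.4 with 0.05% IGEPAL CA-630. Compounds were preincubated 30 min at RT with CD47 and anti-His-Eu, then SIRPalpha and SAV-XL665 were added. TR-FRET 665/615 ratio.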

[4] = target: Parathyroid hormone/parathyroid hormone-related peptide receptor (Homo sapiens) (UniProt Q03431); assay: qHTS for PTHR1 Agonists: Optimization Screen against the NCGC LOPAC library (AID 1347079);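 also: GloSensor cAMP luminescence in HEK-293 GP2 cells expressing human PTHR1 with IBMX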; also: potency is read from the fitted curve at half-maximal effect
How it was run: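 HEK-293 GP2 cells, PTHR1 + GloSensor cAMP; 3000 cells/well, o/n. Luciferin + IBMX 0.5mM each (stock), 1 hr 37C. Cpd titration, 1 hr 37C. Lum after 15 min RT. Ctrl M-PTH(1-15) top 10uM.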

[5] = target: N-terminal Xaa-Pro-Lys N-methyltransferase 1 (Homo sapiens) (UniProt Q9BV86); assay: qHTS Assay for Inhibitors of N-terminal methyltransferase 1 (NTMT1): LOPAC validation of the NTMT1 SAHH-coupled ThioGlo3 Assay (AID 1347143);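 also: SAH from peptide methylation measured as thiol fluorescence via SAHH coupling and ThioGlo3; nearly all actives have a fitted effect of over 70% in size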; also: potency is read from the fitted curve at half-maximal effect
How it was run: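 Steps: dispense 125nM NTMT1; pin-transfer test compounds at several concentrations, with 1uM RCC1-6 peptide as control; incubate 1 min; start with reagent holding 100uM SAM, 10uM SAHH, 15uM ThioGlo3; read at 0 and 30 min.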

[6] = system: Zika virus NS2B-NS3 protease (linked construct); assay: Confirmatory screen NINDS AMC qHTS for Zika virus inhibitors (AID 1347152);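 also: AMC fluorescence gain from cleaved Bz-Nle-KRR-AMC substrate over 15 min; top concentration of the series differs between compounds; 0% = no-inhibitor control and -100% = no-enzyme control; nearly all actives have a fitted effect of over 70% in size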
How it was run: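 Concentration-response confirmation used the NINDS linked protease (NS2B hydrophilic domain joined to NS3 protease domain), 1 nM, with a 15-min compound preincubation. Substrate, Nle-KRR-AMC at 10 microM, was read by UV fluorescence before and after 15 min.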

[7] = system: Zika virus NS2B-NS3 protease (unlinked complex); assay: Confirmatory screen GU AMC qHTS for Zika virus inhibitors (AID 1347153); also: nearly all actives have a fitted effect of over 70% in size; also: potency is read from the fitted curve at half-maximal effect;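 as to activity, negative = inhibition: percent inhibition with 0% = no inhibitor control and 100% = no enzyme control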
How it was run: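 Unlinked enzyme 25 nM, Tris pH 8.0/0.01% Tween 20; cpd 15 min RT, dark; + AMC substrate 10 µM (Km 18.3 µM); 340/450 nm read at t0 and 15 min; % inhibition → 4-param fit.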

[8] = system: Zika virus NS2B-NS3 protease; assay: Primary screen GU AMC qHTS for Zika virus inhibitors (AID 1347154);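 also: 0% = no-inhibitor control and -100% = no-enzyme control; nearly all actives have a fitted effect of over 70% in size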
How it was run: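 Unlinked Zika NS2B hydrophilic domain–NS3 protease complex at 25 nM in 10 mM Tris-HCl pH 8.0, 0.01% Tween 20, with an AMC peptide substrate. Fluorescence change (340/450 nm) over 15 min at room temperature, normalized to controls, fitted to 4-parameter Hill.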

[9] = system: Zika virus NS2B-NS3 protease (linked); assay: 384 well plate NINDS AMC confirmatory qHTS for Zika virus inhibitors (AID 1347163);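 also: fluorescence of AMC released from Ac-VKTGKR-AMC peptide cleaved by the protease; top concentration of the series differs between compounds; 0% = no-inhibitor control and -100% = no-enzyme control; nearly all actives have a fitted effect of over 50% in size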
How it was run: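 Fluorescence at 355/460 nm was read after 25 minutes of cleavage of 30 microM Ac-VKTGKR-AMC at room temperature, in the dark. Before substrate addition, compounds (up to 1 mM final) sat ~15 minutes with 5, 30 or 60 nM linked protease. Signals were normalized to no-enzyme and no-inhibitor wells.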

[10] = Vero cells viability qHTS for Zika virus inhibitors (AID 1347167); also: % is scaled to controls: 0 for no effect and ±100 for the full control effect
How it was run: (§1)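 qHTS titration; 24-48 h compound exposure, 37 degrees C/5% CO2; DMEM, 4% FBS; CellTiter Glo ATP luminescence.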

[11] = HepG2 cells viability qHTS for Zika virus inhibitors (AID 1347168); also: % is scaled to controls: 0 for no effect and ±100 for the full control effect
How it was run: as §1

[12] = target: T1, Tyrosine-protein phosphatase non-receptor type substrate 1 (Homo sapiens) + Leukocyte surface antigen CD47 (Homo sapiens); assay: CD47-SIRPalpha protein protein interaction - Alpha assay qHTS validation (AID 1347059);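 also: bead proximity luminescence from CD47 binding SIRPalpha after compound preincubation with SIRPalpha; % is scaled to controls: 0 for no effect and ±100 for the full control effect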
How it was run: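 SIRPalpha-biotin 25 nM + cpd, 30 min RT, dark; add CD47-His 12.5 nM, 30 min; add Ni-NTA/SAV beads 10 ug/mL, 30 min; AlphaScreen. Buffer PBS pH 7.4 + 0.05% IGEPAL CA-630. Non-biotinylated SIRPalpha as control inhibitor.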

[13] = system: Zika virus NS2B-NS3 protease (unlinked); assay: Optimization of GU AMC qHTS for Zika virus inhibitors: Unlinked NS2B-NS3 protease assay (AID 1347151); also: nearly all actives have a fitted effect of over 80% in size; also: potency is read from the fitted curve at half-maximal effect
How it was run: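 In this qHTS, compounds acted on 25 nM unlinked Zika NS2B–NS3 in pH 8.0 Tris/Tween buffer. Cleavage of an AMC peptide ran 15 min at room temperature, to about 20% conversion.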

[14] = target: Lysine-specific demethylase 5B (Homo sapiens) (UniProt Q9UGL1); assay: Optimization screen for KDM5B Histone Demethylases FDH coupled qHTS against the LOPAC library (AID 1347166); conditions: KDM5B demethylation, FDH-coupled NADH fluorescence (FDH is formaldehyde dehydrogenase); at 57.5 µM (top of the series); also: 0% is about no effect
How it was run: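 KDM5BDeltaAP (200nM final) in 50mM HEPES pH 7.5, 0.01% Tween-20 was preincubated with compound for 10 min at room temperature. A substrate mix of 12.5uM H3K4Me3, 25uM a-ketoglutarate, ascorbate, Fe2+, NAD+ and formaldehyde dehydrogenase was then added. NADH fluorescence (340/450 nm) was read initially and after 30 min.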

[15] = Confirmatory screen NINDS Rhodamine qHTS for Zika virus inhibitors (AID 1347161); also: potency is read from the fitted curve at half-maximal effect; nearly all actives have a fitted effect of over 60% in size
How it was run: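 In 10 mM Tris-HCl pH 8.0 containing 0.01% Tween 20, linked NS2B-NS3 protease (25 nM final) is exposed to test compounds for 15 min. Cleavage of 1.5 microM Rhodamine110 substrate is tracked by fluorescence over 15 min.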

[16] = system: Zika virus NS2B-NS3 protease (linked construct); assay: 384 well plate NINDS Rhodamine confirmatory qHTS for Zika virus inhibitors (AID 1347164); also: potency is read from the fitted curve at half-maximal effect; nearly all actives have a fitted effect of over 65% in size
How it was run: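 Cleavage of Ac-LKRR-Rhodamine 110 (10 microM final) by linked protease (final 5, 30 or 60 nM) was followed as fluorescence at 485/538 nm after 25 min, room temperature, dark. Compounds preincubated ~15 min.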

Chain of Parathyroid hormone/parathyroid hormone-related peptide receptor (Homo sapiens) (Q03431 whole entry, looked up): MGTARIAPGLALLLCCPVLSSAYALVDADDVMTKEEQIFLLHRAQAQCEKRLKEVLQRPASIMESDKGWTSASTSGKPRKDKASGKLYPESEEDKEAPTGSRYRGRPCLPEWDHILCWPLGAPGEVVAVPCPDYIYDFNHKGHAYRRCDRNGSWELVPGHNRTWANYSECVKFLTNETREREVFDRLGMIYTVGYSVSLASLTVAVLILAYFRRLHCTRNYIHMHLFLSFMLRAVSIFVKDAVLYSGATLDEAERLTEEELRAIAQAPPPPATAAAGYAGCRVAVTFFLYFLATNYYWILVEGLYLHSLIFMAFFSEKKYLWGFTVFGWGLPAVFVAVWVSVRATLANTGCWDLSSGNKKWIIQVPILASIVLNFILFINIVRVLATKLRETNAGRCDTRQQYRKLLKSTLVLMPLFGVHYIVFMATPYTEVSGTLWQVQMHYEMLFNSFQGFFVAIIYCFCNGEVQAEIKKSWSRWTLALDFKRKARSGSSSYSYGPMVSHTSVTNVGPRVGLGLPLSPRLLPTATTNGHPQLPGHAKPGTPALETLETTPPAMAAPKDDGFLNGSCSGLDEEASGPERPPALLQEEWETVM
Chain of Lysine-specific demethylase 5B (Homo sapiens) (Q9UGL1 whole entry, looked up): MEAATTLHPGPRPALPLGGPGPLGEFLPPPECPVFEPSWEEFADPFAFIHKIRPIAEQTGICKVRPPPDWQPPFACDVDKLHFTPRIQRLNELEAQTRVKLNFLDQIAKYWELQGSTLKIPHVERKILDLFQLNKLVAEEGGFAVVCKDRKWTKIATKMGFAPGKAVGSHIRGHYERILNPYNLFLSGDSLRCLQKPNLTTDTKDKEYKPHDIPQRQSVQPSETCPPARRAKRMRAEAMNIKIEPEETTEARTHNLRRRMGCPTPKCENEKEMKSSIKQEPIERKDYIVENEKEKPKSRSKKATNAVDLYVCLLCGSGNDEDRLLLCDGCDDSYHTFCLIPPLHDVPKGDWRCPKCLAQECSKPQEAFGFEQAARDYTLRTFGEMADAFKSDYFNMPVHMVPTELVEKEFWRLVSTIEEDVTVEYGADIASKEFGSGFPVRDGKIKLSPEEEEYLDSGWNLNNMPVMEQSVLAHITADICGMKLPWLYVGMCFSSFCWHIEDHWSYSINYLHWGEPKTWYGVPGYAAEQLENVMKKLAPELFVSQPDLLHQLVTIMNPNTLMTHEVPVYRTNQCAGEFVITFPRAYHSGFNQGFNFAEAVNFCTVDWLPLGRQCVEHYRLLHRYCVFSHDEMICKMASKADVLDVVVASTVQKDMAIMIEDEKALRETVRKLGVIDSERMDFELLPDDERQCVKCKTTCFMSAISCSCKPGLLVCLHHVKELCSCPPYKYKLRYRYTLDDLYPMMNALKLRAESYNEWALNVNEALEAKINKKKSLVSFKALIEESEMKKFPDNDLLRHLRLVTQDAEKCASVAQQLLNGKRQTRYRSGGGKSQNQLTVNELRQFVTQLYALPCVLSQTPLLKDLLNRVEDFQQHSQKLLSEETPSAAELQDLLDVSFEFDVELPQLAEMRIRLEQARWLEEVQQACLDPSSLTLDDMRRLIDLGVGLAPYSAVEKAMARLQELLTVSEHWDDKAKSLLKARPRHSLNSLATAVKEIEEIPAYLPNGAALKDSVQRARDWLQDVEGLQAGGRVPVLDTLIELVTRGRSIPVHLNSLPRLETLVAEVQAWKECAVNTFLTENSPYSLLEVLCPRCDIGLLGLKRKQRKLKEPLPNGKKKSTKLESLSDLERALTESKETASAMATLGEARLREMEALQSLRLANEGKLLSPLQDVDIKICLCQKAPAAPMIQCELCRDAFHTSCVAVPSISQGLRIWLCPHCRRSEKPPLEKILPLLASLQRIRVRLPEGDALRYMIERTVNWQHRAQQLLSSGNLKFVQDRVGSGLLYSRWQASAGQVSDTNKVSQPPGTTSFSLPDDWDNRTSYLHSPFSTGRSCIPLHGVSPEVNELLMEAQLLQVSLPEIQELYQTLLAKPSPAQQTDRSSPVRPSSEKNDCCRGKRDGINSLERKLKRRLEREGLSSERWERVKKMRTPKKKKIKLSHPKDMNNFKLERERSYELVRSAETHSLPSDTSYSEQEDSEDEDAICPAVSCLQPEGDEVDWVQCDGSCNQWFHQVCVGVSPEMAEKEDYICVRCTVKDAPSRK
Chain of N-terminal Xaa-Pro-Lys N-methyltransferase 1 (Homo sapiens) (Q9BV86 whole entry, looked up): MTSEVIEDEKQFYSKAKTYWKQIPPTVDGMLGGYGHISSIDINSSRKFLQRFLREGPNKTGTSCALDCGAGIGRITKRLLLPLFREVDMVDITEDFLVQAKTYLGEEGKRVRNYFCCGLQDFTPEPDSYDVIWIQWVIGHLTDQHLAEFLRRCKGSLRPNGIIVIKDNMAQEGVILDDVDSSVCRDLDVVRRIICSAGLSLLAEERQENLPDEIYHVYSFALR
T1 sequence (P78324 whole entry, looked up, the tested form may be a part): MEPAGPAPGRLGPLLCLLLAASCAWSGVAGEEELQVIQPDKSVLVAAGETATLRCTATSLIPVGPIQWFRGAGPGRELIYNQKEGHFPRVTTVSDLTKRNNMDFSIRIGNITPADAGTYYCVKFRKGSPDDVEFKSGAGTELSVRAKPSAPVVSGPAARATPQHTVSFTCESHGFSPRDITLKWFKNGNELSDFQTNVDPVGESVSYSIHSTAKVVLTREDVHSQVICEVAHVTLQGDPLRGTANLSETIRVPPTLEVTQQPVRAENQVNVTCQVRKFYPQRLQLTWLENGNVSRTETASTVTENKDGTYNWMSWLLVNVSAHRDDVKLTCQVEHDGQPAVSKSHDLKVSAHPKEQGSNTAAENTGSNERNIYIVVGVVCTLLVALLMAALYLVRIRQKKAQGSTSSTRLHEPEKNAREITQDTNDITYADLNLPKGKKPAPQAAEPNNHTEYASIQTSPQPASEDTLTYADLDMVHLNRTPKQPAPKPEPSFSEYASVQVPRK
T1 sequence (Q08722 whole entry, looked up, the tested form may be a part): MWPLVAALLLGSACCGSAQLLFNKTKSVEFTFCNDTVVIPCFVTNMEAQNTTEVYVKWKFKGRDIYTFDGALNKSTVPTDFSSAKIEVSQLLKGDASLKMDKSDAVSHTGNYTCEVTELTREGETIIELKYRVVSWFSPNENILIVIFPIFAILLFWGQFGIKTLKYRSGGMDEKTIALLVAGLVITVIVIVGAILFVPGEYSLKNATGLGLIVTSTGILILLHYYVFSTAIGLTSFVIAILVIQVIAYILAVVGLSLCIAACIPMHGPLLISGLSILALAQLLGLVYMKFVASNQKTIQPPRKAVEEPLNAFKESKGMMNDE

Nc1nc2ccc(Cl)cc2c2nc(-c3ccco3)nn12
active: Potency [4] 6.7 µM | Potency [5] 12.6 µM
inactive: Potency [1] | Potency [2] | outcome [3] | Potency [6] | Potency [7] | Potency [8] | Potency [9] | Potency [10] | outcome [11]

COc1cc(/C=C(\C#N)C(=O)c2ccc(O)c(O)c2)cc(I)c1O
inactive: Potency [1] | Potency [2] | Potency [12] | Potency [4]
active: Potency [5] 50.1 µM

NC(=O)c1ccccc1
inactive: Potency [1] | Potency [2] | outcome [3] | Potency [4] | Potency [5] | Potency [13] | activity, negative = inhibition [14] 0.361%

COc1ccc2c(c1)c(CC(=O)O)c(C)n2C(=O)c1ccccc1
inactive: Potency [1] | Potency [2] | outcome [3] | Potency [5] | Potency [13] | activity, negative = inhibition [14] 5.12%

O=C(O)/C=C/c1cnc[nH]1
inactive: Potency [1] | Potency [2] | outcome [3] | Potency [4] | Potency [5] | Potency [13] | activity, negative = inhibition [14] -28.2%

COc1cc(/C=C(\C#N)C(=O)Nc2nnc(C(F)(F)F)s2)ccc1OCc1ccc(C(F)(F)F)cc1C(F)(F)F
inactive: Potency [1] | Potency [2] | outcome [3] | Potency [4] | Potency [9] | outcome [11]
active: Potency [5] 56.2 µM | Potency [13] 2.12 µM | Potency [7] 15.2 µM | Potency [15] 1.75 µM | Potency [16] 14.1 µM

CCCC(=O)NCCc1c2n(c3ccc(OC)cc13)CCCc1ccccc1-2
inactive: Potency [1] | Potency [2] | outcome [3] | Potency [4]
active: Potency [13] 26.7 µM

CC(=O)O[C@H]1Cc2ccccc2N(C(N)=O)c2ccccc21
inactive: Potency [1] | Potency [2] | outcome [3] | Potency [4] | Potency [5] | Potency [13] | activity, negative = inhibition [14] -5.85%

NC1CONC1=O (stereo not drawn)
inactive: Potency [1] | Potency [2] | outcome [3] | Potency [4] | Potency [5] | Potency [13] | activity, negative = inhibition [14] -3.54%

O=C(O)C1CCNCC1
inactive: Potency [1] | Potency [2] | outcome [3] | Potency [4] | Potency [5] | Potency [13]

[Li+]
inactive: Potency [1] | Potency [2] | outcome [3] | Potency [4] | Potency [5] | Potency [13] | activity, negative = inhibition [14] -3.55%

OC[C@H]1NC[C@@H](O)[C@@H]1O
inactive: Potency [1] | Potency [2] | outcome [3] | Potency [4] | Potency [5] | Potency [13] | activity, negative = inhibition [14] 1.64%

NC(Cc1cccc(-c2ccccc2CP(=O)(O)O)c1)C(=O)O (stereo not drawn)
inactive: Potency [1] | Potency [2] | outcome [3] | Potency [4] | Potency [5] | Potency [13] | activity, negative = inhibition [14] -9.93%

COc1ccc2c(c1)CCC1C2CC[C@@]2(C)C1CC[C@@H]2NCCCCCCN1C(=O)C=CC1=O (stereo partly drawn)
inactive: Potency [1] | Potency [2] | outcome [3] | Potency [4] | Potency [5] | Potency [13] | activity, negative = inhibition [14] -20.3%

CCCCCCCCCCCCCCSCC(=O)O
active: Potency [13] 11.9 µM
inactive: Potency [1] | Potency [2] | outcome [3] | Potency [4] | Potency [5] | activity, negative = inhibition [14] -24.4%

CCC(=O)N1CCN(C(=O)c2ccccc2)CC1
inactive: Potency [1] | Potency [2] | outcome [3] | Potency [4] | Potency [5] | Potency [13] | activity, negative = inhibition [14] 3.19%

CC(=O)NNC(=O)N1Cc2ccccc2Oc2ccc(Cl)cc21
inactive: Potency [1] | Potency [2] | outcome [3] | Potency [4] | Potency [5] | Potency [13] | Potency [8] | activity, negative = inhibition [14] -5.14%

COc1cccc(OC)c1OCCNCC1CSc2ccccc2O1 (stereo not drawn)
inactive: Potency [1] | Potency [2] | outcome [3] | Potency [4] | Potency [13] | activity, negative = inhibition [14] -14.1%
